Bioassay records: PubChem, National Center for Advancing Translational Sciences (NCATS)
HEK cytotox = kills HEK 293 cells; HEK 293 viability, ATP luminescence (CellTiter-Glo), 48-72 h; actives 6.6% (n = 94,000); AID 1345083; Potency, µM (highest dose often 115 µM), inactives show at the top dose activity change, negative = cytotoxicity, hits mostly inhibitors; also: nearly all actives have a fitted effect of over 60% in size
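HEK 293 cells at 250 cells/well were exposed to compounds by pintool transfer for 48 or 72 hr at 37 degree Celsius, 5% CO2. Viability was read as ATP-coupled luminescence with CellTiter-Glo after 10 min at room temperature.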
Luciferase inh = blocks purified firefly luciferase enzyme activity | Potency, µM (titrated, usually from 115 µM), usual class: inhibitors | AID 1347043 | purified P. pyralis luciferase, luminescence, biochemical | P08659 | actives 2.5% (n = 76,000); also: nearly all actives have a fitted effect of over 65% in size
Target sequence (P08659 whole entry, looked up): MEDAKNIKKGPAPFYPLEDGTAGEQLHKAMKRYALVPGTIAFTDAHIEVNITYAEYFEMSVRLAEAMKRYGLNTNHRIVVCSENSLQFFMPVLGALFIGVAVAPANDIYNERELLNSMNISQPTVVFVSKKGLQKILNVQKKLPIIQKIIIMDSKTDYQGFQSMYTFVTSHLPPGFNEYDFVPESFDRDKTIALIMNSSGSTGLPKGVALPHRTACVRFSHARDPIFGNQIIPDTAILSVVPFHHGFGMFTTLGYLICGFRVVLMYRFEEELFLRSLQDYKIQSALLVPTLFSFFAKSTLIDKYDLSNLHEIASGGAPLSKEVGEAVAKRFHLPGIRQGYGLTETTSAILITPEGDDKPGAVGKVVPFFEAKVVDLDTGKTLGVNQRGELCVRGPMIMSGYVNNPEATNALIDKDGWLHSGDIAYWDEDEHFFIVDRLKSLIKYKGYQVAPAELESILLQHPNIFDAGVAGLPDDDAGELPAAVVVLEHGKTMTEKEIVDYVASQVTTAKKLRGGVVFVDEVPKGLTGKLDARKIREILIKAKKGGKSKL
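Purified P. pyralis luciferase (10nM final) in 50mM Tris acetate pH 7.5, 10mM Mg acetate, 0.01% Tween-20, 0.05% BSA with 10uM D-luciferin and 10uM ATP. Compounds titrated qHTS. Luminescence imaged on CCD.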
NPR1 antag = human Npr1 receptor antagonism; P16066; HEK293 hNpr1 GloSensor cGMP, ANP-stimulated luminescence; Potency, µM (doses to about 46.3 µM), without a hit: at the highest dose activity change, negative = inhibition, actives largely listed as inhibitors; actives 1.6% (n = 76,000); AID 1347048; calls by dose curve; also: nearly all actives have a fitted effect of over 60% in size
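Compound pre-incubated 30 min at room temperature on GloSensor-loaded HEK293 cells stably carrying hNpr1 and the pGS-40F cGMP biosensor. Stimulation uses hNppA at 0.1 nM final; luminescence is taken at baseline and 20 min post-agonist.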
NIH3T3 tox = kills NIH 3T3 cells. NIH 3T3 viability, CellTiter-Glo ATP luminescence, 48-72 h. Potency, µM (highest dose often 96.7 µM), for the others: at the highest dose activity change, negative = cytotoxicity, most hits filed as inhibitors. actives 4.3% (n = 94,000). AID 1345082; also: nearly all actives have a fitted effect of over 55% in size
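NIH 3T3 cells at 400 cells/well received 23 nL of compound by pintool and were incubated 48 or 72 h at 37 °C. Viability was read as ATP-coupled CellTiter-Glo luminescence.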
GPT2 inh = inhibitors of human GPT2 alanine aminotransferase. Q8TD30. Recombinant GPT2, coupled pyruvate oxidase/HRP Amplex Red fluorescence. Potency, µM (series often up to 57.7 µM), for the others: at the highest dose activity change, negative = inhibition, hits mostly inhibitors. actives 0.25% (n = 100,000); also: nearly all actives have a fitted effect of over 60% in size
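Fluorescence of coupled pyruvate oxidase/HRP/Amplex Red system (50uM Amplex, 30 min, dark) reports pyruvate formed by GPT2. Enzyme reaction: 10ng/uL GPT2, 2mM L-alanine, 250uM a-KG, 30 min room temperature, pH 7.5; 50uM AOA control.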
* = called active by the depositor; i = inactive; ? = inconclusive; / = no result given; [ ] = remark or other dose. In the library only some 10% were active in any assay of this set; here they are far more common. Unless noted, calls follow the shape of the dose curve; as a rule, active = well fitted curve in the direction sought with a large enough effect; inconclusive = small, poorly fitted or top-dose-only effect, or another doubt; inactive = no such curve, though single readings can be large; an effect the other way counts as inactive or inconclusive. % is scaled to controls: 0 for no effect and ±100 for the full control effect; potency is read from the fitted curve at half-maximal effect.

SMILES	HEK cytotox	Luciferase inh	NPR1 antag	NIH3T3 tox	GPT2 inh
C[C@H]1CCCN1C(=O)c1nnc(COc2cccc(C(F)(F)F)c2)n1-c1cccnc1	?	i	0%[70.6 µM]	100µM*	i
COCCn1ncc(N2CCC(C(=O)NCc3nc4ccccc4n3C)C2)cc1=O (centres undefined)	?	i	10%	?	i
COCC(=O)N(C1CCOCC1)C1CCN(S(=O)(=O)c2ccccc2F)CC1	-16%	i	1%	-38%	i
O=C(Cn1c(=O)oc2ccccc21)N1CCCC(Cc2noc(-c3ccccc3)n2)C1 (centres undefined)	?	40µM*	7%	-22%	i
CC1(c2ccccc2)N(Cc2ccc(O)cc2)C(=O)OC12CCN(C(=O)c1cccnc1)CC2 (centres undefined)	i	i	3%	32µM*	4%
Fc1cccc(Nc2ncc(-c3cncnc3)c3c2OCC3)c1	/	/	/	/	i
COc1cccc(C(=O)N2CCC3(C2)C(=O)N(CCc2ccccc2)c2ccccc23)c1 (centres undefined)	45µM*	i	-11%	?	1%
COc1cccc(C(=O)N2CCC(C(=O)N3CCC(c4ccccc4)CC3)CC2)c1	?	/	/	?	i
O=C(OCc1ccccc1)N1CCOCC12CCN(Cc1ccccc1F)CC2	?	i	-5%[70.6 µM]	?	-1%[88.5 µM]
Fc1cccc(-c2cnc([C@@H]3COCCN3Cc3ccc(Cl)cc3)[nH]2)c1	79µM*	i	?	?	-16%[88.5 µM]
Cn1nccc1C(=O)N1CCC(Oc2ccc(-c3noc(-c4ccccc4)n3)cc2)C1 (centres undefined)	22µM*	/	/	?	i
O=C1Nc2ccccc2CC12CCN2Cc1ccc(OC(F)(F)F)cc1 (centres undefined)	45µM*	i	-15%	?	i
CC(=O)N1CCCC2(C1)CN(C)c1ccc(C(=O)NCC3CC3)cc12 (centres undefined)	i	i	1%[70.6 µM]	?	i
Cc1cc(Cl)ccc1S(=O)(=O)N1CC(c2nc(-c3ccncc3)no2)C1	?	i	13µM*	?	i
CSc1cccc(NC(=O)Cn2c(-c3ccc(Cl)cc3)nc(C)c(CCO)c2=O)c1	32µM*	i	-7%	-13%	i
O=C1Nc2ccccc2CC12CCN(Cc1ccc(Cl)cc1)CC2	89µM*	/	/	?	-15%
CCC1c2nccn2CCCN1C(=O)c1cc(C)n(CCCOC)c1C (centres undefined)	-3%	i	-5%	-16%	?
COc1ccc(OC)c(S(=O)(=O)N2CCC(Cc3ncc(C)n3C3CC3)C2)c1 (centres undefined)	-5%	i	3%	-4%	-7%
CN(Cc1cccc(C(F)(F)F)c1)C(=O)Cc1cccc(Cl)c1	?	?	7%	-20%	i
Fc1ccc(-c2cnc3n2C[C@H](CNCc2ccc4c(c2)OCO4)OC3)cc1	100µM*	i	?	89µM*	4%[88.5 µM]
O=C1COc2ccc(-c3cccc(O)c3)nc2CN1Cc1ccc(C(F)(F)F)cc1	?	i	-18%[70.6 µM]	?	-3%[88.5 µM]
CC1CCC2(CC1)OCC(C(=O)NCc1ccccc1)N2C(=O)c1ccc(Cl)c(Cl)c1 (centres undefined)	?	i	0%	20µM*	-8%
C#CCNC[C@@H]1C=C(C)[C@H](Cc2nnc(-c3ccccc3F)o2)C[C@H]1C(C)C	71µM*	i	-2%[70.6 µM]	?	0%[88.5 µM]
O=C(c1nc(-c2ccc(Cl)cc2Cl)c2ccccn12)N1CCN(c2ncccn2)CC1	40µM*	/	/	?	-17%
CC(=O)NCc1nnc2n1C(C(=O)NCCc1ccccc1F)CC2 (centres undefined)	i	/	/	5%	-10%
SMILES	HEK cytotox	Luciferase inh	NPR1 antag	NIH3T3 tox	GPT2 inh
Cn1ncc2c(C(=O)NCc3cccc(F)c3)cc(-c3ccc(C(F)(F)F)cc3)nc21	40µM*	/	/	-29%	/
CCCn1nccc1C(=O)N1CCCC(CCc2cccc(C(F)(F)F)c2)C1 (centres undefined)	25µM*	i	?	?	2%
Cc1cc(C)c(CNC(=O)c2nc(Nc3ccccc3)cc3[nH]ccc23)c(=O)[nH]1	?	i	-11%[70.6 µM]	?	i
COc1ccccc1C(=O)N1CCCn2nc(C)c(-c3ccccc3OCc3ccccc3)c21	?	i	-2%	?	-9%
CC1(c2ccccc2)N(Cc2ccccc2)C(=O)OC12CCN(Cc1ccc(C(=O)O)cc1)CC2 (centres undefined)	/	/	/	/	2%
CC(=O)NC1(C)CCCN(Cc2ccc(Oc3ccccc3)cc2)C1 (centres undefined)	?	?	1%[70.6 µM]	?	-4%[88.5 µM]
COC(=O)c1cccc(NC(=O)C2CCc3sc(C(=O)N(C)C)cc3C2)c1 (centres undefined)	45µM*	i	-5%	?	-2%
COCC(=O)NC[C@H]1CCN(Cc2cccc(OC)c2)C[C@H]1N(C)C	i	i	2%	i	i
COc1ccc(NC(=O)C2CN(S(=O)(=O)C3CC3)CC23CCCCC3)cc1 (centres undefined)	-17%	i	-17%	-30%	i
O=C(NCc1ccc(F)cc1)c1cn2cc(-c3ccc(C(F)(F)F)cc3)sc2n1	50µM*	/	/	?	?
Cc1nn2c(c1-c1ccccc1-c1ccccc1)N(C(=O)COc1ccccc1)CCC2	?	i	-26%[70.6 µM]	?	-17%[88.5 µM]
COc1cc(/C=C/c2ccccc2)c(C(=O)O)c(O)c1CC=C(C)C	/	/	/	/	-1%[27.3 µM]
CNC(=O)c1ccc(CC2CCN(C(C)=O)CC2)cc1	-26%	i	6%	-27%	-8%
COc1ccc(-c2ccc3ncc(Nc4ccnc(N5CCOCC5)c4)n3n2)cn1	28µM*	i	3%[70.6 µM]	22µM*	3%[88.5 µM]
COc1ccc(Nc2ccc3c(n2)CN(Cc2ccc(F)cc2)C(=O)CO3)cn1	89µM*	i	-23%[70.6 µM]	?	-7%[88.5 µM]
Cc1ccc(CNC(=O)c2ccc3c(c2)CN(Cc2cccc(F)c2F)CCO3)cc1	79µM*	i	-3%	?	i
Cc1ccc(Nc2ccnc(N3CCC(C(=O)NC4CCCC4)CC3)n2)cc1	45µM*	/	/	35µM*	i
COc1ccc2ccc(OCc3nc(C(=O)NC(C)c4n[nH]c(C)n4)co3)cc2c1 (centres undefined)	45µM*	?	11µM*	-28%	?
COCc1nnc(C2CC3(CCN(C(=O)c4ccnn4C)CC3)CN2C)o1 (centres undefined)	-5%	/	/	i	0%
